Source: PubChem BioAssay (National Center for Advancing Translational Sciences (NCATS))
Hits are enriched below; roughly 6.2% of the tested compounds scored in any of these assays.
RORgamma inh = inhibitors of mouse ROR gamma transcriptional activity | P51450 | Drosophila S2 Gal4-RORgamma UAS-luciferase reporter, 20 h | Potency, µM (top dose mostly 53.6 µM), for inactives: at the highest dose activity change, negative = inhibition, hits mostly inhibitors | 310,000 compounds, 5.4% hits; also: nearly all actives have a fitted effect of over 60% in size
Target sequence (P51450 whole entry, looked up, the tested form may be a part): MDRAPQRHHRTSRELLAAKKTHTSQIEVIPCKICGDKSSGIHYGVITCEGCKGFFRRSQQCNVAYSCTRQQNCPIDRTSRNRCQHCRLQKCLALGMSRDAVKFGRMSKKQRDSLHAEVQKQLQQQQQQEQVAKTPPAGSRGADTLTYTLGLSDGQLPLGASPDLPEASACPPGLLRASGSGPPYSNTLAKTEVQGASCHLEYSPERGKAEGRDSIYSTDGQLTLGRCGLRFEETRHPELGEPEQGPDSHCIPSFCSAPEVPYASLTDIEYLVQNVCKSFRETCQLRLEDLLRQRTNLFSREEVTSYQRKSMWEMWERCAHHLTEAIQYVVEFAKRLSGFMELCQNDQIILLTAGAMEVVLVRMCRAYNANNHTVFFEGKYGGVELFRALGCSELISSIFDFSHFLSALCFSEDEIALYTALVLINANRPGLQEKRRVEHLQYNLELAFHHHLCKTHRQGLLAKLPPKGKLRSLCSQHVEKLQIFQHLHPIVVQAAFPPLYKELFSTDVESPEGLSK
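Drosophila S2 cells stably expressing Gal4-DBD/mouse RORγ fusion under metallothionein promoter plus UAS-luciferase; compound 1 h, then 700 uM CuSO4 induction for 20 h at ambient temperature; inhibition read as reduced luminescence.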
VP16 counter = inhibits Gal4-VP16 luciferase reporter, ROR gamma counter-screen | Drosophila S2 Gal4-VP16 UAS-luciferase, luminescence, 20 h | Potency, µM (doses to about 53.6 µM), for inactives: at the top dose activity, negative = inhibition, most hits filed as inhibitors | 310,000 compounds, 3.5% hits | AID 2546;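 also: Gal4-VP16 expression switched on by copper sulfate through the metallothionein promoter; nearly all actives have a fitted effect of over 50% in size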
KinaseGlo FLuc = Kinase-Glo luciferase inhibition (counter-screen) | AID 1379 | Kinase-Glo luciferase, ATP luminescence, 8 min | 200,000 compounds, 0.28% hits | Potency, µM (highest dose often 38.3 µM), for inactives: top-dose activity change, negative = inhibition, most hits filed as inhibitors; also: nearly all actives have a fitted effect of over 60% in size
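Substrate mix (final 50 mM imidazole pH 7.2, 50 mM KCl, 7 mM MgCl2, 10 uM ATP, 0.01% Tween 20, 0.05% BSA) plus pin-tool compound, then Kinase-Glo detection mix; 8 min ambient, luminescence read.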
Starred values were filed as active, the others as inactive; u = inconclusive; x = no result shown; [ ] = dose if it differs, or a comment. Calls follow the shape of the dose curve; as a rule, active = well fitted curve in the direction sought with a large enough effect; inconclusive = small, poorly fitted or top-dose-only effect, or another doubt; inactive = no such curve, though single readings can be large; an effect the other way counts as inactive or inconclusive. % is scaled to controls: 0 for no effect and ±100 for the full control effect; potency is read from the fitted curve at half-maximal effect.

SMILES | RORgamma inh | VP16 counter | KinaseGlo FLuc
O=[N+]([O-])c1cc(C(F)(F)F)ccc1NCCNC(=S)Nc1ccc(Cl)cc1 | u | u | -2%
C=CCN=C1S/C(=C/c2cccc([N+](=O)[O-])c2)C(=O)N1CC=C | 4% | 14% | x
O=C(NCC12CC3CC(CC(C3)C1)C2)c1nn2c(c1Cl)NC(c1ccco1)CC2C(F)(F)F (stereo not given) | u | 14µM* | -3%
CN(C)C(=S)Nc1nc2ccccc2s1 | 0.5µM* | 1.3µM* | -1%
COc1ccc(NC(=O)COC(=O)c2ccc(S(=O)(=O)N(C)c3ccccc3OC)cc2)c(OC)c1 | 4% | -18% | -1%
O=C(CCCN1CCOCC1)c1ccc2c(c1)OCCO2 | u | u | 4%
Cc1cc(C=C2C(=O)c3ccccc3C2=O)c(C)n1C | u | 14% | -4%
CCOc1ccc(-c2c(C(=O)N/N=C/c3ccc(OC(C)C)cc3)nnn2-c2nonc2N)cc1 | 0% | -12% | 0%
COc1cc(C(=O)NNc2nc3cc4c(cc3s2)OCO4)cc(OC)c1OC | u | 13µM* | 1%
CCOC(=O)c1ccc2c(c1)[nH]c(=S)n2CC | 8.9µM* | u | -2%
CCN(CC)c1ccc(NC(=O)/C=C\c2ccccc2Cl)cc1 | 35% | -6%[0.365 µM] | 6%
CS(=O)(=O)c1ccc(S(=O)CC(=O)OCc2ccccc2)c([N+](=O)[O-])c1 (stereo not given) | 4.5µM* | 4.5µM* | 1%
COc1ccc(S(=O)(=O)N/N=C\c2ccc([N+](=O)[O-])o2)c(OC)c1 | 22% | -8% | x
Fc1cccc(NC(=S)N2CCCCC2)c1 | 13µM* | u | -1%
O=C(Cc1ccc([N+](=O)[O-])cc1)Nc1nccs1 | 0% | -27% | x
COc1ccc(CN2CCC3C=CCC(C(=O)O)C3C2=O)cc1OC (stereo not given) | -13% | -7% | x
CC1=NN(C(=O)c2c(Br)c(C)nn2C)C(O)(C(F)(F)F)C1 (stereo not given) | 20µM* | u | 1%
O=C(NNc1nc2c(F)cccc2s1)c1cc(=O)c2ccccc2o1 | 10µM* | u | x
O=C(CSc1cccc[n+]1[O-])c1cc(Cl)ccc1Cl | 11µM* | u | 1%
Cc1ccc(-c2cc(C(=O)N3CCN(C(=O)c4ccco4)CC3)[nH]n2)cc1C | 20% | -6% | x
CC(C)(C)OC(=O)NCCCC[C@H](NC(=O)c1nc[nH]c1C(=O)N[C@@H](CCCCNC(=O)OC(C)(C)C)C(=O)OC(C)(C)C)C(=O)OC(C)(C)C | u | -9% | x
CC#CCN1c2ccccc2[C@]23C[C@@H](C(=O)OC)N(C(=O)CC(C)C)C2=NC(C(=O)OC)=C(C(=O)OC)[C@H]13 | x | x | -2%[7.66 µM]
CCOC(=O)[C@@H]1[C@H]2COc3cc(OC)ccc3[C@@H]2N2C(=O)N(c3cccc(Cl)c3)C(=O)[C@@]12C | 11µM* | 5% | x
CC(=O)Oc1ccc(C(=O)NCc2ccc3c(c2)OCO3)cc1 | u | -8% | x
COc1cc(OC)cc(C(=O)NNC(=O)c2ccccc2Br)c1 | -4% | -2% | 3%
SMILES | RORgamma inh | VP16 counter | KinaseGlo FLuc
CN(C)c1ccc(NC(=S)NC(=O)/C=C/c2ccco2)cc1 | 14µM* | 9% | 0%
Cc1ccccc1NC1=C(Cl)C(=O)OC1OC(C)C (stereo not given) | -25% | 8% | -1%
COC(=O)c1ccc(NC(=O)Nc2ccc([N+](=O)[O-])cc2)cc1 | u | -28% | x
C[C@@H]1CC2(OC[C@]3(C)O[C@H]23)O[C@H]2C[C@@]3(C)[C@@H]4CC[C@H]5C(C)(C)C(O[C@@H]6OC[C@@H](O)[C@H](O)[C@H]6O)CC[C@@]56C[C@@]46CC[C@]3(C)[C@@H]12 (stereo not given in full) | 2% | 1% | x
O=C1CN(C(=O)NCC(=O)N2CCCC2)c2ccccc2N1 | -3% | -11% | x
CCCOc1ccc(C(=O)NNC(=S)NC(C)=O)cc1 | 2% | 8% | -2%
CCc1ccc(NC(=O)C/C(C)=N/NC(=O)COc2ccccc2C)cc1 | -32% | 16% | x
COc1cccc(NC(=S)NN2CCN(C)CC2)c1 | -18% | -14% | -6%
CCc1cc(-c2n[nH]c(=S)n2CC)cs1 | u | 10µM* | 2%
COC(=O)c1ccc(Nc2cc(C)nc3ccc(C)cc23)cc1 | u | -26% | x
N#C/C(=N\Nc1ccc(Cl)cc1)C(=O)c1ccccc1 | u | u | -5%
COc1ccccc1C1CC(=O)Nc2cc3c(cc21)OCCO3 (stereo not given) | -14% | 11µM* | -2%
O=C(/C=C/Nc1ccc(F)cc1F)c1ccco1 | 7.9µM* | 7.1µM* | 10µM*
Cc1cccc(-n2c(C)cc(C=C3C(=O)c4ccccc4C3=O)c2C)c1 | -19% | 3% | -12%
Cc1ccccc1C(=O)Nc1nnc(-c2ccc(F)cc2)o1 | 1.3µM* | 0.45µM* | 0%
COc1ccccc1CN1CC2(CCN(C(=O)c3cc(C(F)(F)F)cc(C(F)(F)F)c3)CC2)C1 | -37% | 6% | 2%
C/C(N)=C(/C#N)C(=O)COC(=O)CSc1ccc2ccccc2c1 | -20% | -2% | 0%
COc1ccc(CCNc2ncnc3[nH]ncc23)cc1OC | -27% | 13µM* | -3%
CCC(Sc1ccc(C(=O)O)cc1)C(=O)O (stereo not given) | -13% | 0% | 3%
O=C1Cc2cccc3cccc1c23 | -11% | 3% | 17%
Cc1cc(C)cc(Oc2cc(NC(=O)c3cn(C)nc3C)cc([N+](=O)[O-])c2)c1 | u | 7.9µM* | -2%
CC12CCC(C(=O)NCc3ccc4c(c3)OCO4)(OC1=O)C2(C)C (stereo not given) | 23% | -1% | -1%
Cc1ccc(Nc2nc(CSc3nnc(-c4ccncc4)n3C)cs2)cc1 | 16µM* | u | x
CC(C)CN=C(NS(=O)(=O)c1ccccc1)C(Cl)(Cl)Cl | u | u | -1%
COc1ccc(-c2csc(N3C(=O)CNC3=S)n2)cc1 | u | u | 2%
SMILES | RORgamma inh | VP16 counter | KinaseGlo FLuc
CC1CCCCN1C(=S)Nc1ccc(OC(F)F)cc1 (stereo not given) | -43% | -7% | -1%
O=c1ccc2c(OCCCCOc3ccccc3)c3ccoc3cc2o1 | 22% | -16% | x
O=C(NCc1ccccc1)c1cc2ccc(O)cc2oc1=O | 2.2µM* | 7.1µM* | x
COc1cc(C(=O)NCc2nnc(SCC(=O)N3CCc4ccccc43)o2)cc(OC)c1OC | 17% | -10% | 5%
CCCCOc1ccc(N2CC(C(=O)NCCc3ccc(OC)c(OC)c3)CC2=O)cc1 (stereo not given) | 10% | -4% | -2%
COc1ccc(C(=O)N/C(=C/c2cccs2)C(=O)NN)cc1OC | -1% | 5% | x
COc1ccccc1CNC(=O)C1CCN(Cc2nc(-c3cccc(Cl)c3)oc2C)CC1 | -4% | -8% | 0%
CCNc1nc(CC)nc2c1oc1ccccc12 | -29% | 2% | -3%
O=C(NC(=S)Nc1cccc(CO)c1)c1ccc(-c2ccccc2)cc1 | 1.6µM* | 2.8µM* | -1%
O=C1CC(c2ccccc2F)C2=C(COC2=O)N1 (stereo not given) | -2% | 1% | 0%
O=C(Nc1ncc(Cc2cccc(Cl)c2)s1)c1ccc([N+](=O)[O-])cc1 | 5µM* | 2.8µM* | 0%
CC1(C)CC(=O)C(C(=O)c2ccccc2)C(=O)C1Cl (stereo not given) | 13% | -6% | x
